Assays:
Test in all cases: PBM binding z-score (relative to random genomic background probes); higher = stronger binding; sequences stand for … in GC…GCGATTGACAGCGTAGAATGAAGG
[1] = test system: PPARg:RXRa DBDmut IVT, anti-RXR (DBD mutation: RXRa K156A/R161A, NR concentration 270 nM, RXRa partner concentration 90 nM)
Summary of the method: (§1)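 The probes on custom Agilent 4×180K protein-binding microarrays were double-stranded, with 34-nt variable regions bearing direct-repeat seeds, single-nucleotide variants, half-site ablations and random human genomic background sequences. Incubation lasted 1 h with ligand-free nuclear receptor dimers in PBS pH 7.4, 2% milk, 0.02% Triton X-100, 1 mM DTT, 0.2 mg/mL BSA and 0.4 mg/ml salmon testes DNA. Antibodies against each partner (one per run) detected bound dimers, and fluorescence scans were regression-normalized. Binding z-scores take the random background probes as reference.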

[2] = test system: PPARg:RXRa IVT, anti-PPARg (NR concentration 270 nM, RXRa partner concentration 90 nM)
Summary of the method: as §1

[3] = test system: PPARg DBDmut:RXRa IVT, anti-PPARg (DBD mutation: PPARg1 K132A/R137A, NR concentration 270 nM, RXRa partner concentration 90 nM)
Summary of the method: as §1

[4] = test system: PPARg DBDmut IVT, anti-PPARg (DBD mutation: PPARg1 K132A/R137A, NR concentration 270 nM)
Summary of the method: as §1

[5] = test system: PPARg homodimer (NR concentration 180 nM)
Summary of the method: as §1

[6] = test system: PXR:RXRa (NR concentration 270 nM, RXRa partner concentration 90 nM)
Summary of the method: as §1

[7] = test system: PXR homodimer (NR concentration 270 nM)
Summary of the method: as §1

[8] = test system: RARa:RXR (NR concentration 270 nM, RXRa partner concentration 90 nM)
Summary of the method: as §1

[9] = test system: RARa homodimer (NR concentration 270 nM)
Summary of the method: as §1

[10] = test system: RARb:RXRa (NR concentration 270 nM, RXRa partner concentration 90 nM)
Summary of the method: as §1

| Sequence | PBM binding z-score [1] | PBM binding z-score [2] | PBM binding z-score [3] | PBM binding z-score [4] | PBM binding z-score [5] | PBM binding z-score [6] | PBM binding z-score [7] | PBM binding z-score [8] | PBM binding z-score [9] | PBM binding z-score [10] |
| --- | --- | --- | --- | --- | --- | --- | --- | --- | --- | --- |
| ATATGTAGGTTTCATCCGGGTCATTCAGGCTATG | 4.9 | 4.69 | 1.71 | 1.7 | 1.33 | 2.86 | 2.28 | 2.55 | 0.582 | 1.43 |
| CGTTCAAGGTCAGAGAGGTCAGTGAATGCCGAGT | 3.67 | 4.41 | 1.75 | 1.56 | 5.16 | 6.25 | 12.2 | 5.57 | 2.45 | 5.45 |
| CCTCAGAGGACAGAAGGTCAGAGCTGTCCGCTTT | 0.0276 | 0.424 | -0.801 | -2.11 | 1.69 | 1.66 | -0.179 | 2.01 | 0.177 | 3.41 |
| GCAGACTGGTGAAACGCAGGTAACTCAGGGTGGC | -0.965 | -0.728 | -0.431 | -1.07 | -1.3 | -0.855 | -0.855 | -0.718 | -1.39 | -0.689 |
| CGTCAAAGTTCAACTAAGGTAACGTCAAGCACGC | 0.771 | 2.28 | 0.0665 | 0.943 | 3.82 | 5.69 | 4.39 | 4.56 | 1.85 | 5.3 |
| CAGCCTAGGTCAGGGACAGTATAGGAGGAACGTT | 1.29 | 1.68 | -0.599 | -0.73 | 0.801 | 0.546 | -0.219 | 1.22 | 0.00135 | 3.4 |
| CGCGAAAGGTCGGTTGAGGTGAGTATACGGATAA | 0.0113 | 0.699 | 0.0036 | -0.174 | 0.986 | 3.35 | -0.075 | 3.62 | 0.138 | 3.08 |
| CCAGACCGGTGAAAGGTAACTCAGTCTGGTACGC | -0.315 | 1.07 | -1.56 | -0.816 | 0.901 | 0.218 | -0.239 | 0.267 | -0.377 | 0.477 |
| TCTCGGAGGACACGAAAGGACAGAGCTCGACATC | 1.47 | 0.125 | -0.295 | -0.96 | -0.288 | -0.168 | -0.334 | 0.0232 | -0.282 | 2.03 |
| ATCTCTAGGGAAAGATAGTTCAGTGAATGCAAAT | 0.0889 | 0.274 | 0.441 | 0.248 | 0.581 | 0.457 | 0.536 | 0.402 | 0.55 | 0.406 |
| GGAACGAGGGCAAGTTGATACCAGAGTTTGATGG | 3.63 | 3.07 | -0.214 | -0.247 | 0.551 | 0.835 | 0.927 | 0.537 | 0.0477 | 2.45 |
| CCTAGCAGGTCAATCTGGGTCACTCAAGGCTTGA | 5.78 | 6.18 | 1.08 | -0.626 | 2.33 | 5.31 | 0.0416 | 4.45 | 0.436 | 3.96 |
| GGAACGTGGGCAAGTTGATAGCAGAGTTTGATGG | 0.19 | -0.544 | -0.762 | -0.713 | -0.313 | -0.46 | 0.121 | -0.634 | -0.639 | -0.191 |
| TAGCCTAGGTCATTGGGCCAGTATGGTACGCATC | 2.56 | 3.68 | 0.116 | 0.266 | 1.26 | 1.38 | -0.75 | 2.07 | -0.00791 | 3.44 |
| TCTAGTTGGTCACGGAGTTCACACACGACGGGTA | 2.4 | 2.92 | 1.45 | 0.822 | 1.92 | 4.53 | 3.62 | 2.15 | 0.649 | 2.87 |
| CTACCAAGGTGAACAAGATCGTTGATTACTATTC | 2.44 | 2.36 | 0.247 | 0.79 | 0.484 | 0.24 | -0.209 | 0.949 | 0.706 | 1.48 |
| CGTCCAAGGTCATAGGAGGTCAGAGAAGACAGAT | 3.19 | 4.81 | 1.6 | 0.958 | 3.89 | 6.83 | 4.38 | 6.6 | 1.92 | 5.51 |
| ACTAGCAGGCCAAGTTTGGGTCACTCCAACAAAG | 0.7 | 1.34 | -0.265 | -0.469 | 0.235 | 0.603 | -0.498 | 1.4 | -0.0686 | 1.74 |
| GGAACGAGGGCAAGTTGAGAGCAGAGTTTGATGG | 3.69 | 2.7 | 0.19 | -0.541 | 0.391 | 0.927 | 0.275 | 0.482 | -0.172 | 2.74 |
| GCATATAGGTAATACAAGTTGAAAGTCCGATTGT | 4.35 | 2.61 | 1.06 | 0.954 | 0.423 | 0.787 | 0.733 | 0.761 | 0.554 | 0.148 |
| GCGACTGGGGCAAAGCAGGTTACCCTAAGGTTGG | 4.69 | 3.9 | -0.575 | -1.15 | 0.0575 | 0.0911 | -0.579 | 0.634 | -1.43 | 0.752 |
| TTACCAAGGTGAGCTGAGGTCGTTTATCCAACTC | 0.956 | 1.9 | -0.2 | -0.389 | -0.278 | 4.87 | 0.621 | 1.58 | -1.08 | 1.53 |

| Sequence | PBM binding z-score [1] | PBM binding z-score [2] | PBM binding z-score [3] | PBM binding z-score [4] | PBM binding z-score [5] | PBM binding z-score [6] | PBM binding z-score [7] | PBM binding z-score [8] | PBM binding z-score [9] | PBM binding z-score [10] |
| --- | --- | --- | --- | --- | --- | --- | --- | --- | --- | --- |
| GCTATTAGCTGAAAGGGCAACCGAATGATTCTCG | 0.31 | 0.298 | -0.309 | -0.672 | 0.621 | 0.34 | -0.258 | 0.809 | -0.61 | 1.76 |
| CCTTACGGGTCACTCCAGGTAATAGCATCGGAGT | 2.28 | 3.72 | 0.64 | 0.618 | 2.25 | 3.63 | 0.169 | 3.88 | 0.163 | 3.72 |
| TATGCAGGGTCAAAGGCCAGAGTACGAATGTCGA | 1.27 | 3.92 | 0.572 | 0.66 | 2.29 | 4.49 | -0.344 | 6.18 | -0.114 | 4.34 |
| CCGACTGGGGCAGAAAGGCTACCATACCATCCGG | 0.897 | 0.918 | -0.746 | -1.37 | -0.0679 | -0.836 | -0.377 | -0.589 | 0.0496 | 0.362 |
| TGTCATAGTTCAAAGGTAACGTAAGTATCCACAC | -0.243 | 3.05 | 1.21 | 1.83 | 1.56 | 3.52 | 1.08 | 4.52 | 1.31 | 3.46 |
| CGTCAGAGTTCAAGGTAACGTAACAGAAAGCAGC | 0.546 | 0.936 | -0.0239 | 0.226 | 2.34 | 4.5 | 2.86 | 3.31 | 0.785 | 4.36 |
| CAAACTAGGTCAAACGTCAAAGTCGAGCCAACCA | 8.33 | 8.65 | 4.47 | 4.15 | 2.05 | 2.38 | 0.241 | 3.65 | 0.354 | 4.21 |
| ATATGTAGGTTCGCTGGGGTCATTCAGACTAGGC | 3.5 | 3.76 | 1.92 | 1.5 | 2.78 | 6.18 | 12.4 | 6.02 | 1.12 | 2.72 |
| CGAACTTGGTCATCCAGGACAGTGAATACATTGA | 1.09 | 1.08 | 0.648 | 0.367 | -0.34 | 0.166 | 0.269 | 0.326 | -0.093 | 1.23 |
| CCTACTGGGCCATCAGGACATTGATATCAACGTT | 3.58 | 3.83 | 0.0869 | 0.0679 | 0.687 | -0.0432 | -0.0909 | 0.486 | 0.102 | 0.235 |
| ATCTCTAGGTAAGACTCAGTTCAGTGAGGAACGC | 1.94 | 1.26 | 0.558 | 0.604 | 0.314 | 0.836 | 1.56 | 0.193 | 0.359 | 0.376 |
| TCTCGGAGGACACGAAAGGCCAGAGCTCGACATC | 1.19 | -0.0515 | -0.613 | -0.159 | -0.541 | -0.141 | -0.472 | 0.327 | -0.569 | 1.82 |
| TCTTGTAGATCAAGCAGGTTAAGACAGCCTGAGT | 1.59 | 0.85 | 0.703 | 0.0402 | -0.449 | 0.414 | 0.135 | 0.668 | -0.0996 | 0.151 |
| AGAATGATGTTATTAAGATCAGGGAATTGCGGTC | -0.219 | 0.135 | 0.648 | 0.441 | 0.197 | -0.0155 | -0.0811 | 0.136 | 0.841 | -0.333 |
| TCATATAGGTCAACAGGTGAAAGTCCGTAAGTTA | 7.13 | 7.59 | 3.03 | 1.96 | 3.88 | 3.49 | 1.08 | 4.84 | 2.3 | 4.83 |
| CCTATTAGTTGACCATAAGGGCAACCGGAGCTCG | 0.164 | 0.489 | -0.0255 | 0.00899 | 1.98 | 0.686 | 0.931 | 0.893 | 2.04 | 1.72 |
| CCAGACAGGTGAACGGTAACTCAGTCTGGTACGC | 1.49 | 1.08 | -0.573 | -0.154 | 0.0136 | -0.325 | -0.355 | -0.289 | -0.204 | 0.99 |
| CCGACTGGAGCATAAGGTTACCATAAGCCAGCCC | 0.771 | 0.172 | -0.467 | -1.49 | -0.0887 | 0.241 | -0.0972 | 1.11 | 0.0423 | 0.916 |
| TCATATAGGTAACCAGGTGAAAGTCCGTAAGTTA | 5.2 | 5.99 | 0.0685 | 0.802 | 1.14 | 0.852 | 0.506 | 1.06 | 0.583 | 1 |
| ATGCCAAGGTGATCGTGAGGTCGTTGATACTAAC | 0.413 | 1.05 | 0.0542 | -0.951 | 0.442 | 2.75 | 1.03 | 2.28 | -0.38 | 1.32 |
| ACTAGCAGGACAAGTTTGGGTCACTCAAACAAAG | 0.129 | 0.867 | 0.113 | -0.22 | 0.596 | 0.911 | -0.116 | 1.47 | -0.279 | 1.7 |
| TCTATTAGTTGAAGCGCAACCGACGAGTCCGTTT | 2.22 | 0.202 | 0.484 | 1.23 | 0.5 | 0.326 | 0.219 | 0.126 | 0.262 | 0.271 |

Reference: the supplement of paper PMC6555819
